PubChem BioAssay (NCATS)
Inconclusive results are not listed. Entries that show only a call come without a potency. Activity calls are given as the source filed them. Calls come from the whole dose curve; as a rule, active = well fitted inhibition curve with a large enough effect; inconclusive = small, poorly fitted or top-dose-only effect; inactive = no such curve, though single readings can be large or run the other way. Where a SMILES comes first, the peptide text is derived from it. [ ]: non-standard residue; d: D form. PhLac = O=C(O)[CH](O)Cc1ccccc1; NMeV = CN[CH](C(=O)O)C(C)C

Experiment: P-glycoprotein substrates identified in KB-3-1 adenocarcinoma cell line, qHTS therapeutic library screen (AID 1346986); note: nearly all actives have a fitted effect of over 60% in size
Conditions: KB-3-1 parental cells viability, CellTiter-Glo, 72 h; series mostly up to 44.5 µM
Procedure, shortened: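 In 1536-well format, 500 cells/well received pinned compound titrations and were incubated 72 h, 5% CO2. Viability was read by CellTiter-Glo; cytotoxic if AC50 < 10 uM and efficacy >50%.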

Row | SMILES | Potency | outcome
1 | CC1=CC(=O)CC(C)(C)C1CCC(C)OC1OC(COC(=O)c2cc(O)c(O)c(O)c2)C(O)C(O)C1O (configuration not stated) | inactive | –
2 | CC1=CCC2C(C)(CO)CCCC2(CO)C1CO (configuration not stated) | inactive | –
3 | CC(C)CC(=O)O[C@@H]1OC=C(CO[C@@H]2O[C@H](CO[C@@H]3O[C@H](CO)[C@@H](O)[C@H](O)[C@H]3O)[C@@H](O)[C@H](O)[C@H]2O)[C@H]2C[C@H](O)[C@@H](CO)[C@@H]12 | inactive | –
4 | C[C@@H]1CC[C@]2(C(=O)O)CC[C@]3(C(=O)O)C(=CCC4[C@@]5(C)CC[C@H](O[C@@H]6O[C@@H](C)[C@H](O[C@@H]7O[C@H](CO)[C@@H](O)[C@H](O)[C@H]7O)[C@@H](O)[C@H]6O)C(C)(C)C5CC[C@]43C)C2[C@H]1C (some centres not stated) | inactive | –
5 | CC1CCC2C(C(=O)O)=CC3C(O)C(C)(C)CC123 (configuration not stated) | inactive | –
6 | CC1(C)CC[C@]2(C(=O)O[C@@H]3O[C@H](CO)[C@@H](O)[C@H](O)[C@H]3O)CC[C@]3(C)C(=CCC4[C@@]5(C)C[C@@H](O)[C@H](O)[C@@](C)(CO)C5CC[C@]43C)C2C1 (some centres not stated) | inactive | –
7 | CC(=O)OC[C@]1(O)[C@H]2[C@H](OC(=O)CC(C)C)OC=C(CO[C@@H]3O[C@H](CO)[C@@H](O)[C@H](O)[C@H]3O)[C@H]2C[C@@H]1O | inactive | –
8 | O=C(O)CCc1cccc(O[C@@H]2O[C@H](CO)[C@@H](O)[C@H](O)[C@H]2O)c1O | inactive | –
9 | COc1ccccc1[C@@H]1C2=C(CC(C)(C)CC2=O)Nc2n[nH]c(C(F)(F)F)c21 | inactive | –
10 | CC(C)C(C(=O)N1CCCC1C(=O)O)N(C)C(=O)C(O)Cc1ccccc1 (configuration not stated) (H-[PhLac]-[NMeV]-Pro-OH; configuration not given here) | inactive | –
11 | CC1=C2C(=O)O[C@@H](c3ccoc3)[C@]2(C)CCC1 | inactive | –
12 | OC[C@H]1O[C@@H](OC(CCCCc2ccc(O)cc2)CCc2ccc(O)cc2)[C@H](O[C@@H]2OC[C@](O)(CO)[C@H]2O)[C@@H](O)[C@@H]1O (some centres not stated) | inactive | –
13 | CC(C)(C)NCC(O)COc1cccc2c1CCCC2=O (configuration not stated) | inactive | –
14 | CC1(C)C(=O)C(C)(C)c2cc(C(=O)Nc3ccc(C(=O)O)cc3)ccc21 | inactive | –
15 | CC1NC(=O)CNC(=O)C(C(C)C)NC(=O)C2CCCN2C(=O)C(C(C)C)NC(=O)C(Cc2c[nH]c3ccccc23)NC1=O (configuration not stated) (cyclo(GAWVPV); configuration not given here) | inactive | –
16 | C[C@@H]1O[C@@H](O[C@H]2[C@H](OC(=O)[C@]34CCC(C)(C)C[C@H]3C3=CCC5[C@@]6(C)C[C@H](O)[C@H](O[C@@H]7O[C@H](CO[C@@H]8OC[C@H](O)[C@H](O)[C@H]8O)[C@@H](O)[C@H](O)[C@H]7O)C(C)(C)C6CC[C@@]5(C)[C@]3(C)C[C@H]4O)OC[C@@H](O)[C@@H]2O)[C@H](O)[C@H](O[C@@H]2OC[C@](O)(CO)[C@H]2O)[C@H]1O[C@@H]1OC[C@H](O)[C@H](O[C@@H]2OC[C@@H](O)[C@H](O)[C@H]2O)[C@H]1O (some centres not stated) | – | inactive [at 9.29 µM]
17 | OCCc1ccc(O[C@@H]2O[C@H](CO)[C@@H](O)[C@H](O)[C@H]2O)c(O)c1 | inactive | –
18 | C[C@@H]1C[C@H](O)/C=C/[C@H](O)[C@@H](O)CC(=O)O1 | inactive | –
19 | CCC(C)C(=O)O[C@@H]1[C@@H](O)[C@@H](O[C@H]2O[C@H](CO)[C@@H](O)[C@H](O)[C@H]2O)O[C@H](CO)[C@H]1O (some centres not stated) | inactive | –

Row | SMILES | Potency | outcome
20 | CCC(CCO[C@@H]1O[C@H](CO[C@H]2OC[C@](O)(CO)[C@H]2O)[C@@H](O)[C@H](O)[C@H]1O)C(C)(C)O (some centres not stated) | inactive | –
21 | C[C@@H]1O[C@@H](O[C@H]2[C@H](OC(=O)C34CCC5(C)C(=CCC6C7(C)CC(O)C(O[C@@H]8O[C@H](C(=O)O)[C@@H](O)[C@H](O)[C@H]8O)C(C)(C(=O)O)C7CCC65C)C3CC(C)(C)CC4O)O[C@H](C)[C@@H](O)[C@@H]2O)[C@H](O)[C@@H](O[C@@H]2OC[C@](O)(CO)[C@H]2O[C@@H]2O[C@H](CO)[C@@H](O)[C@H](O)[C@H]2O)[C@H]1O (some centres not stated) | – | inactive [at 9.29 µM]
22 | Cn1c(=O)c2nc(/C=C/c3cccc(Cl)c3)n(C)c2n(C)c1=O | inactive | –
23 | Cc1cc(O)cc(Oc2cc(C)c(C(=O)O)c(O)c2)c1 | inactive | –
24 | C[C@@H]1O[C@@H](O[C@@H]2[C@@H](O)[C@@H](O)[C@H](O[C@@H]3[C@@H](O)[C@@H](O[C@]4(CO)O[C@H](CO)[C@@H](O)[C@@H]4OC(=O)/C=C/c4ccc(O)cc4)O[C@H](CO)[C@H]3OC(=O)/C=C/c3ccc(O)cc3)O[C@H]2C)[C@H](O)[C@H](O)[C@H]1O | – | inactive [at 9.29 µM]
25 | CC(CCC1(O)OC2CC3C4CCC5CC(O[C@@H]6O[C@H](CO)[C@@H](O)[C@H](O)[C@H]6O[C@@H]6OC[C@@H](O)[C@H](O)[C@H]6O)C(O)CC5(C)C4CCC3(C)C2C1C)CO[C@@H]1O[C@H](CO)[C@@H](O)[C@H](O)[C@H]1O (some centres not stated) | – | inactive [at 9.29 µM]
26 | O=C(/C=C/c1c(C(=O)O)[nH]c2cc(Cl)cc(Cl)c12)Nc1ccccc1 | inactive | –
27 | CC(=O)Oc1cc2c(s1)CCN([C@H](C(=O)C1CC1)c1ccccc1F)C2 | inactive | –
28 | CC(=O)[C@@H]1CC[C@]2(C(=O)O)CC[C@]3(C)C(CCC4[C@@]5(C)CC[C@H](O)C(C)(C)C5CC[C@]43C)C12 (some centres not stated) | inactive | –
29 | COCC(=O)N1CCc2cc(-c3csc(NC(=O)c4cc(OC)cc(OC)c4)n3)ccc21 | inactive | –
30 | COC1=CC(=O)O[C@@H](/C=C/c2ccccc2)[C@@H]1O | inactive | –
31 | C=CC(C)(C)O[C@@H]1O[C@H](CO[C@@H]2OC[C@](O)(CO)[C@H]2O)[C@@H](O)[C@H](O)[C@H]1O | inactive | –
32 | CC[C@H](/C=C/[C@@H](C)[C@H]1CC[C@H]2[C@@H]3CC=C4C[C@@H](O)CC[C@]4(C)[C@H]3CC[C@]12C)C(C)C | – | inactive [at 5.11 µM]
33 | CC(CCC1C(C(=O)O)=CC(=O)CC1(C)C)O[C@@H]1O[C@H](CO)[C@@H](O)[C@H](O)[C@H]1O (some centres not stated) | inactive | –
34 | CCn1c2ccccc2c2cc(CNC)ccc21 | inactive | –
35 | C/C(=C\CO)CC/C=C(\C)C(=O)O[C@H]1[C@H](OC2OC=C(C(=O)O)C3CCC(C)(O)C23)O[C@H](CO)[C@@H](O)[C@@H]1O (some centres not stated) | inactive | –
36 | COc1cc(C2c3cc(O)c(OC)cc3CC(CO)C2CO)ccc1O (configuration not stated) | inactive | –
37 | CCCC(N[C@@H](C)C(=O)N1[C@H](C(=O)O)C[C@@H]2CCCC[C@@H]21)C(=O)OCC (some centres not stated) | inactive | –
